# Results as given in PubChem BioAssay (NCI).
# Compounds without any hit were thinned out: in the full panel of roughly 83,000, 20% have a hit.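 The endpoint reported here, percent growth, reads 100 for growth as untreated, 0 for no net growth and -100 for all cells dead.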 Active and inactive are the calls of the source. How the source made its calls: active means growth percent below 10; inactive means the rest.
# Tested on: HL-60(TB) leukemia
# Test: NCI-60 one-dose screen, 48 h (100 = growth as untreated, 0 = no growth, -100 = all killed)
# Settings: 10 µM unless noted
row,Compound,growth
1,CSc1nc2c(c(=O)n1C)C1(C(=O)N(Cc3ccccc3)c3ccccc31)c1c(nc(SC)n(C)c1=O)N2,73.4% (inactive)
2,CC1(O)CCC2CC3OC3(C)CCC3OC3(C)C(O)CC1C2(C)C (stereo not given),137% (inactive)
3,O=C(/C(=N/O)S(=O)(=O)c1ccccc1)c1cccs1,90.9% (inactive)
4,O=C1Nc2ccccc2/C1=C/c1cn(CCCn2c3ccccc3c(=O)c3ccccc32)c2ccccc12,84% (inactive)
5,CN1CCN(c2nc(-c3cccnc3)nc3sc4c(c23)CCCCCC4)CC1,87.2% (inactive)
6,COc1ccc2nc3cc(Cl)ccc3c(Nc3cc(C(C)C)c(O)cc3C)c2c1,7.64% (active)
7,CCCCCn1cnc2c(=S)nc[nH]c21,95% (inactive)
8,N#CCNc1ccc(C(=O)O)cc1,99.2% (inactive)
9,CN[C@@H](C)C(=O)N[C@H]1CCS[C@H]2CC(C)(C)[C@@H](C(=O)N[C@H]3c4ccccc4C[C@H]3OCC#CC#CCO[C@@H]3Cc4ccccc4[C@@H]3NC(=O)[C@H]3N4C(=O)[C@@H](NC(=O)[C@H](C)NC)CCS[C@H]4CC3(C)C)N2C1=O,-47.4% (active)
10,CCCCCCSc1ncnc2nc[nH]c12,72.2% (inactive)
11,Cc1nn(-c2ccccc2)c2nc3nc4c(c(N)c3c(-c3ccc(Cl)cc3)c12)CCC4,102% (inactive)
12,Nc1ccccc1-c1n[nH]c(=O)[nH]c1=O,105% (inactive)
13,N=C(N)c1ccc(-c2ccc(-c3cncc4ccccc34)s2)s1,13.6% (inactive)
14,CC1CCCCN1C(=S)Nc1ccc(S(=O)(=O)N2CCCCC2)cc1 (stereo not given),102% (inactive)
15,CSc1[nH]c(=O)ncc1F,106% (inactive)
16,CSc1ccccc1C#C/C=C\C#Cc1ccccc1N1CCCCC1=O,107% (inactive)
17,Nc1nc(N)c2nc(CNc3ccc(C(=O)CC(CCC(=O)O)C(=O)O)cc3)cnc2n1 (stereo not given),49% (inactive)
18,COc1ccc(C(=O)c2cc(C)c(OC)c(C)c2)c(OC)c1NC(C)=O,-26.3% (active)
19,CC(C)(C)CC(C)(C)Nc1c(-c2ccc(C(F)(F)F)cc2)nc2cnccn12,79.4% (inactive)
20,CC(C)(C)OC(=O)N1CCc2c(sc3ncnc(N/N=C/c4ccccc4Br)c23)C1,94.8% (inactive)

row,Compound,growth
1,COc1cc2c(cc1[N+](=O)[O-])-c1ccc([N+](=O)[O-])cc1/C2=N\O,89.5% (inactive)
2,O=C1c2ccccc2C2N1CCC1CCc3ccccc3N12 (stereo not given),104% (inactive)
3,O=C(Nc1ccc(Cl)cc1F)c1cc(I)ccc1O,19.9% (inactive)
4,Nc1ncc(-c2cnn(C3CCNCC3)c2)cc1-c1nc2cc(Cl)ccc2o1,-71.3% (active)
5,COC(=O)Nc1nc2ccc(C(=O)c3cccs3)cc2[nH]1,-45.1% (active)
6,C[C@H]1[C@H]2[C@H]3CC[C@@H]4[C@@]5(C)C/C(=C/c6ccco6)C(=O)C(C)(C)[C@@H]5CC[C@@]4(C)[C@]3(C)CC[C@]23CO[C@]1(C)[C@@H](C(=O)/C=C\c1ccco1)C3,95.8% (inactive)
7,CCOC(=O)CO,83.5% (inactive)
8,COc1cc(C2C(C(=O)c3cccs3)=C(O)C(=O)N2CCN2CCOCC2)cc(OC)c1OC (stereo not given),120% (inactive)
9,O=C1CCN2C(=O)Nc3ccccc3C2C1 (stereo not given),94.5% (inactive)
10,C=C1C(=O)O[C@H]2[C@H]1CC/C(COC(=O)/C=C\C(=O)NCc1ccc(Cn3c(=O)sn(-c4ccccc4)c3=O)cc1)=C\CC[C@@]1(C)O[C@@H]21,-3.22% (active)
11,CC1=C(C(=O)OCc2ccccc2)C(c2ccc3c(c2)OCO3)n2c(nc3ccccc32)N1 (stereo not given),-14.7% (active)
12,CNc1cccc2c1C(=O)c1cccc(N)c1C2=O,34.4% (inactive)
13,Cc1ccc(C(=O)Nc2ccc(CN3CCN(C)CC3)c(C(F)(F)F)c2)cc1C#Cc1cnc2cccnn12,-71.9% (active)
14,O=[N+]([O-])c1cccc(-c2cc(-c3cc(Br)ccc3O)[nH]n2)c1,-17.1% (active)
15,COc1ccc(C(=O)c2cc(OC)c(OC)c(OC)c2)cc1OC(=O)CCl,-34.4% (active)
16,COc1ccc(C2=NN(C(=O)c3cc(-c4ccc(C)cc4)nc4ccccc34)C(c3cc(-c4ccccc4)nn3-c3ccccc3)C2)cc1 (stereo not given),90.6% (inactive)
17,CCCCOc1nc2ccc(Cl)cc2cc1/C=C/C(=O)/C=C/c1ccc(OC)cc1,89.5% (inactive)
18,Cc1n(Cc2ccc3ccccc3c2)c(Cl)c(Cl)[n+]1Cc1ccc2ccccc2c1,-34.6% (active)
19,CC(=O)NC(O)C(Cl)Cl (stereo not given),105% (inactive)
20,CN1CCN(Cc2ccc(NC(=O)c3ccc(C#Cc4c(N)ncc5ccc(F)cc45)cc3)cc2C(F)(F)F)CC1,-10.7% (active)
